# Active and inactive are the calls of the source.
# Legend:
# [1] = compound effects on lung adenocarcinoma cell viability – A549, calcein-AM fluorescence, 48 h, basal, profiling panel (AID 1162); conditions: higher = more signal
# [2] = compound effects on differentiated 3T3-L1 adipocyte viability – cell-based, 3T3-L1 adipocytes, calcein-AM fluorescence, 48 h, basal, profiling panel (AID 1163); conditions: 3T3-L1 adipocytes viability, higher = more signal
# [3] = compound effects on hepatocellular carcinoma cell viability – HepG2, calcein-AM fluorescence, 48 h, basal, profiling panel (AID 1164); conditions: higher = more signal
# [4] = compound effects on multiple myeloma cell viability – MM1S, calcein-AM fluorescence, 48 h, basal, profiling panel (AID 1165); conditions: higher = more signal
# [5] = calcein-AM signal in unstimulated myeloma cells – cell-based, calcein-AM fluorescence, 48 h, PK04 Diversity Set, profiling panel (AID 1166); conditions: RPMI8226 myeloma viability, higher = more signal;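 also: cells grown under basal conditions without added stimulus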
# [6] = JC-1 mitochondrial signal, unstimulated HepG2 cells – cell-based, JC-1 fluorescence, 24 h, 100 nL compound, profiling panel (AID 1167); conditions: HepG2 mitochondrial potential, higher = more signal
# [7] = JC-1 mitochondrial signal, unstimulated adipocytes – cell-based, JC-1 fluorescence, 3T3-L1 adipocytes, 24 h, 100 nL compound, profiling panel (AID 1168); conditions: JC-1 mitochondrial fluorescence, higher = more signal, called active from +8 up or from −8 down
# [8] = JC-1 mitochondrial signal, unstimulated myeloma cells – cell-based, JC-1 fluorescence, RPMI8226, 24 h, 100 nL compound, profiling panel (AID 1169); conditions: JC-1 mitochondrial potential fluorescence, higher = more signal
# [9] = JC-1 mitochondrial signal, unstimulated MM1S myeloma – cell-based, JC-1 fluorescence, 24 h, 100 nL compound, profiling panel (AID 1170); conditions: MM1S mitochondrial potential, higher = more signal
# [10] = resazurin metabolic signal in A549 cells – cell-based, resazurin fluorescence, 24 h, PK04 Diversity Set, profiling panel (AID 1171); conditions: A549 viability, higher = more signal, called active from +8 up or from −8 down
# Also: test concentration not given here.
SMILES,z-score [1],z-score [2],z-score [3],z-score [4],z-score [5],z-score [6],z-score [7],z-score [8],z-score [9],z-score [10]
C/C=C/[C@@H](CCn1cc([C@H](O)c2ccccc2)nn1)[Si](C)(C)c1ccc(OC)cc1,-0.536,0.485,-0.713,-2.9,-3.1,-1.13,-0.255 (inactive),-0.268,-0.462,0.372 (inactive)
COc1ccc([Si](C)(C)[C@H]2[C@H](CCn3cc(CCO)nn3)O[C@@]3(C(=O)N(Cc4cccc(N5C(=O)c6cccc7cccc5c67)c4)c4ccccc43)[C@@H]2C)cc1,-1.05,-0.354,-4.39,-2.83,-4.51,1.6,2.9 (inactive),-1.05,-2.03,-3.05 (inactive)
O=C1OCC=C[C@H]2OC34C=CCN(CCN5CCOCC5)C(=O)[C@H]3N(CCCCCO)C(=O)[C@@H]4[C@@H]12 (stereo not given in full),0.348,0.277,-0.36,0.148,0.182,-0.539,0.379 (inactive),0.205,0.802,-0.536 (inactive)
COCCOC(=O)N1C(=O)[C@@]2(c3cc(C#CCCO)ccc31)[C@H](c1ccc(OCCO)cc1)N1[C@H](c3ccccc3)[C@H](c3ccccc3)OC(=O)[C@H]1[C@@H]2C(=O)N1CCc2cc(OC)c(OC)cc2C1,-0.874,0.586,0.863,0.541,0.263,-0.0698,1.79 (inactive),-0.299,-1.48,-0.533 (inactive)
COC(=O)[C@@]1(Cc2ccccc2)[C@H]2c3cc(C(=O)N4CCCC4)n(Cc4ccccc4)c3C[C@H]2CN1C(=O)c1ccccc1,-1.39,0.988,-0.0065,-2.96,-4.64,0.106,-1.74 (inactive),-0.737,-0.777,-3.12 (inactive)
CCCCC=C[C@@H](NC(=O)CCc1ccccc1)c1ccccc1,-2.48,-0.346,-3.43,-3.31,-4.71,-3.88,-0.775 (inactive),-0.85,-1.74,-1.3 (inactive)
O=C(Nc1cc(Br)ccc1C(=O)NCc1cccc(O)c1)c1ccccc1,-1.71,-0.318,-2.25,-3.11,-2.49,0.386,5.49 (inactive),-0.226,-1.12,-0.326 (inactive)
C=CCC(OC(C)=O)[C@@H]1[C@@H](N(Cc2ccc(-c3ccccc3)cc2)C(=O)c2cccc3ccccc23)c2cc(OCCCO)ccc2N1C(=O)c1ccc2ccccc2n1 (stereo not given in full),0.479,0.522,0.833,-0.318,0.116,3.07,0.0656 (inactive),-0.0127,0.506,0.131 (inactive)
CCN(CC)c1ccc(N2CC=CC34O[C@@H]5/C=C\CCCOC(=O)C5[C@H]3C(=O)N(CCCCCCO)[C@@H]4C2=O)cc1 (stereo not given in full),0.626,0.554,1.24,0.0885,0.0026,1.09,0.587 (inactive),-0.25,0.0342,0.0444 (inactive)
[N-]=[N+]=Nc1ccccc1C[C@]1(C(=O)NCCN2CCOCC2)N=C(c2ccc(OCCCO)cc2)O[C@H]1c1ccccc1N=[N+]=[N-],0.0861,0.784,-0.111,-2.41,-1.2,1.23,1.27 (inactive),-1,-0.571,-2.47 (inactive)
C=CCOC(=O)[C@H]1[C@@H]2C(=O)O[C@@H](c3ccccc3)[C@@H](c3ccccc3)N2[C@@H](c2ccc(OCCOC(=O)[C@H]3C[C@H]4C(=O)N[C@@H](CCCCN(C)C)C(=O)N4[C@H]3c3ccc(O)cc3)cc2)[C@]12C(=O)Nc1ccccc12,-0.514,1.04,-0.434,-1.54,-0.0817,-1.63,0.665 (inactive),-0.838,-0.391,0.232 (inactive)
Cc1ccc(-c2cccc(=O)o2)cc1,-0.104,0.796,-0.117,0.0881,-0.774,-1.35,-0.263 (inactive),-0.177,-0.299,-0.0164 (inactive)
C#CCNS(=O)(=O)N(C)C,-0.277,-0.738,0.759,0.716,-0.227,0.563,0.48 (inactive),0.0262,-0.777,0.943 (inactive)
COC(=O)C(CC#Cc1ccc2c(c1)[C@]1(C(=O)N2)[C@H](c2ccc(O)cc2)N2[C@H](c3ccccc3)[C@H](c3ccccc3)OC(=O)[C@H]2[C@@H]1C(=O)O)C(=O)OC,0.391,-0.987,0.0171,0.226,-0.892,-0.141,-0.687 (inactive),0.491,0.412,-0.279 (inactive)
COc1ccc([Si](C)(C)[C@@H]2[C@@H](CCO)O[C@]3(C(=O)N(Cc4ccccc4)c4ccc(N5C(=O)COc6ccccc65)cc43)[C@H]2C)cc1,-1.4,0.155,-1.08,-2.24,-0.0589,0.102,0.222 (inactive),-0.741,-0.857,-0.177 (inactive)
COC(=O)[C@@]1(Cc2ccccc2N=[N+]=[N-])N=C(c2ccc(OCCCO)cc2)O[C@H]1c1ccccc1,-2.99,-0.421,-5.47,-3.58,-3.93,-3.13,-0.138 (inactive),-1.06,-2.9,-2.88 (inactive)
COCCCNC(=O)[C@@]1(C)c2ccccc2C(=O)N(c2ccc(C)cn2)[C@H]1c1ccc(CO)cc1,-0.255,-1.13,-0.956,-0.0048,-0.857,-0.587,0.285 (inactive),0.054,-0.295,0.999 (inactive)
COc1ccc([Si](C)(C)[C@@H]2[C@@H](CC(=O)N(CCO)Cc3ccccc3)O[C@]3(C(=O)N(Cc4ccc(N5CCOC5=O)cc4)c4ccccc43)[C@H]2C)cc1,-0.65,0.603,-1.94,-2.35,-4.21,-0.0678,1.19 (inactive),-1.01,-1.29,-1.61 (inactive)
C=CCNC(=O)[C@H]1[C@@H]2C(=O)O[C@@H](c3ccccc3)[C@@H](c3ccccc3)N2[C@@H](c2ccc(O)cc2)[C@]12C(=O)N(C(=O)OCCOC)c1ccc(C#CC3(O)CCCCCC3)cc12,0.904,0.76,2.26,-1.2,-3.53,-1.84,0.509 (inactive),-0.713,-0.808,-0.316 (inactive)
COC(=O)[C@@]1(Cc2ccc(OC)cc2)[C@H]2c3cc(C(=O)N4CCCC4)n(CCc4ccc(O)c(OC)c4)c3C[C@H]2CN1C(=O)c1ccccc1,-1.47,0.0048,-0.0475,-1.03,-0.254,-0.851,-0.867 (inactive),-0.167,-0.563,1.05 (inactive)
COc1ccc(C(=O)Nc2ccc(CN3C(=O)[C@]4(O[C@H](CCn5cc([C@H](O)c6ccccc6)nn5)[C@@H]([Si](C)(C)c5ccc(OC)cc5)[C@@H]4C)c4ccccc43)cc2)cc1,-0.0731,-0.145,-4.03,-2.67,-3.84,1.48,0.374 (inactive),-1.12,-2.36,-1.64 (inactive)
O=C1O[C@@H](c2ccccc2)[C@@H](c2ccccc2)N2[C@@H](c3ccc(O)cc3)[C@]3(C(=O)Nc4ccc(C#CC5=CCCCC5)cc43)[C@@H](C(=O)Nc3nc4ccccc4s3)[C@H]12,0.583,-0.0897,1.46,-0.575,-1.81,-2.6,0.03 (inactive),-0.745,-1.02,-0.361 (inactive)
O=C1C[C@@](C(=O)NCc2ccccc2)(c2ccc([N+](=O)[O-])cc2)[C@@H](c2ccc(CO)cc2I)N1C1CCCCC1,1.14,0.317,0.593,-1.6,-1.22,1.67,0.254 (inactive),-0.572,0.576,0.75 (inactive)
O=C1OCCC=C[C@H]2OC34C=CCN(Cn5nnc6ccccc65)C(=O)[C@H]3N(CCCCCO)C(=O)[C@@H]4C12 (stereo not given in full),-0.0295,0.43,0.293,1.75,0.723,0.742,0.117 (inactive),0.0919,-1.19,-0.605 (inactive)
CN1C(=O)C2C=CC(C(O)c3ccc(F)cc3)N(N3CCCCC3)C2C1=O (stereo not given),-1.1,-1.24,-0.572,-1.05,0.0924,-1.43,-0.487 (inactive),0.00989,-0.118,-0.707 (inactive)
COC(=O)C(CC#Cc1ccc2c(c1)[C@]1(C(=O)N2)[C@H](c2ccc(OCCO)cc2)N2[C@H](c3ccccc3)[C@H](c3ccccc3)OC(=O)[C@H]2[C@@H]1C(=O)O)C(=O)OC,1.88,-0.0521,1.45,0.47,-0.247,-0.0694,0.222 (inactive),-0.336,0.132,0.179 (inactive)
C=CCOC(=O)[C@@H]1[C@H]2C(=O)O[C@H](c3ccccc3)[C@H](c3ccccc3)N2[C@H](c2ccc(OCCOC(=O)[C@@H]3C[C@@H]4C(=O)N5CCC[C@H]5C(=O)N4[C@@H]3c3cccc(OCCO)c3)cc2)[C@@]12C(=O)Nc1ccc(I)cc12,-0.283,0.584,-1.27,-0.16,0.583,-0.853,0.272 (inactive),-0.661,-0.984,0.592 (inactive)
COCCOC(=O)N1C(=O)[C@@]2(c3cc(C#CC4(O)CCCCCC4)ccc31)[C@H](C(=O)NC[C@H](O)c1ccccc1)[C@H]1C(=O)O[C@H](c3ccccc3)[C@H](c3ccccc3)N1[C@@H]2c1ccc(OCCO)cc1,-0.248,0.504,-0.466,-1.16,-1.91,-1.64,1 (inactive),-1.01,-1.19,0.365 (inactive)

# Source: PubChem BioAssay
